Each structure is given as a SMILES string. Where “and” joins values, the source holds several entries; their conditions need not be identical. Equal values may be shown once. Records with an inconclusive call do not appear. A call without a number means that no potency is given here. The source holds several records for some structures; these can differ, active in one and inactive in another. Calls of active or inactive are those of the source. Calls come from the whole dose curve; as a rule, active = well fitted cell-killing curve with a large enough effect in the repeat runs; inconclusive = weak or mixed curves, or effect the other way; inactive = no such curve, though single readings can be large or run the other way.

Consider 39 compounds from PubChem BioAssay (Tox21).
Note: nearly all actives have a fitted effect of over 50% in size.

A short description of the first assay: qHTS assay to identify small molecule agonists of the vitamin D receptor (VDR) signaling pathway - cell viability counter screen (AID 743224). Note: potency is the fitted concentration of half-maximal effect. The note with it: VDR-bla HEK293T viability, CellTiter-Glo luminescence, 16 h; series mostly up to 62.6 µM. In a few lines:
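Cells: VDR-bla, 2,000/well, settled 4 h. Treatment: compounds in DMSO, 16 h, 37C/5% CO2. Readout: CellTiter-Glo luminescence after 30 min RT.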
Take `CCCCOCCOCCO`: the Potency result was “inactive”.
Regarding `CC(C)(C)NC(=O)[C@H]1CC[C@H]2[C@@H]3CC[C@H]4NC(=O)C=C[C@]4(C)[C@H]3CC[C@]12C`, the Potency entry was “inactive”.
Still for that read-out and setting: the entry for `O=c1oc(=O)c2cc3c(=O)oc(=O)c3cc12` is “inactive”.
For the compound `CN1C(C(=O)Nc2ccccn2)=C(O)c2ccccc2S1(=O)=O`, the Potency entry is “inactive”.
On to `OCCO`, for which the Potency entry was “inactive”.
Still for that read-out and setting: the entry for `CC(CCC(=O)O)(c1ccc(O)cc1)c1ccc(O)cc1` is “inactive”.
As for `COc1ccc(OC)c(C(O)CNC(=O)CN)c1` (centres undefined), the Potency result was “inactive”.
`CCCc1c(OCCCCc2nn[nH]n2)ccc(C(C)=O)c1O`: the Potency entry was “inactive”.
Still for that read-out and setting: with `O=[N+]([O-])c1ccc2c(c1)Cc1ccccc1-2` the entry was “inactive”.
Still for that read-out and setting: the entry for `CC1=CCC(C(C)(C)O)CC1` (centres undefined) is “inactive”; for `CC(C)Oc1ccc2c(=O)c(-c3ccccc3)coc2c1` it is “inactive”; for `O=C1c2cccc(O)c2C(=O)c2c(O)cccc21` it is “inactive”.
On the same count and under the same terms, with `CC(C)=CCC/C(C)=C\CO` the entry was “inactive”; with `Cc1c(OCC(F)(F)F)ccnc1CS(=O)c1nc2ccccc2[nH]1` (centres undefined), “inactive”; with `C[Si](C)(C)O[Si](C)(C)C`, “inactive”.
As for `CC(=O)O[C@]1(C(C)=O)CC[C@H]2[C@@H]3C=C(Cl)C4=CC(=O)[C@@H]5C[C@@H]5[C@]4(C)[C@H]3CC[C@@]21C`, the Potency was 48.9 µM (active) and inactive.
The same measure, in the same setting: with `O=CCc1ccccc1` the entry was “inactive”.
As to `c1ccc2sc(SSN3CCOCC3)nc2c1`, the Potency is 19.5 µM (active) and 49 µM (active).
With `c1cc(-c2ccncc2)ccn1`, the Potency entry is “inactive”.
Turning to `CC(C)=CCCC(C)CCO` (centres undefined), the Potency entry is “inactive”.
Still for that read-out and setting: with `CCCC(=O)O` the entry was “inactive”.
On the same count and under the same terms, with `c1ccc2cc(Nc3ccc(Nc4ccc5ccccc5c4)cc3)ccc2c1` the entry was “inactive”; with `CCCCC(CC)COC(=O)c1ccc(N(C)C)cc1` (centres undefined), “inactive”; with `CC(=O)c1ccccn1`, “inactive”.
Still for that read-out and setting: the entry for `CCCCCCCCCCCO` is “inactive and 49 µM (active)”; for `CC(C)OC=O` it is 52 µM (active) and inactive; for `COc1ccccc1/C=C/C=O` it is “inactive”.
Consider `C#C[C@]1(O)CC[C@H]2[C@@H]3CCC4=Cc5oncc5C[C@]4(C)[C@H]3CC[C@@]21C`, for which the Potency was 54.9 µM (active) and inactive.
The same measure, in the same setting: the entry for `O=C(O)c1ccccc1Nc1cccc(C(F)(F)F)c1` is “inactive”; for `O=CCCCC=O` it is “inactive”.
Same read-out and setting: the entry for `O=C(c1ccccc1)c1ccccc1O` is “inactive”; for `CCOCCOCCO` it is “inactive”.
The same measure, in the same setting: with `Nc1ccccc1N` the entry was “inactive”.
Take `COc1ccc(C(=O)CC(=O)c2ccc(C(C)(C)C)cc2)cc1`: the Potency entry is “inactive”.
On to `C[C@]12CC[C@H]3[C@@H](CCC4=CC(=O)CC[C@@]43C)[C@@H]1CC[C@@H]2C(=O)CO`, for which the Potency result was “inactive”.
Still for that read-out and setting: the figure for `CNCCCC12CCC(c3ccccc31)c1ccccc12` is 21.9 µM (active) and inactive; for `Nc1ccc(S(=O)(=O)Nc2cnc3ccccc3n2)cc1` it is “inactive”.
As to `Cc1ncc[nH]1`, the Potency entry is “inactive”.
Same read-out and setting: the entry for `Brc1cc(Oc2cc(Br)c(Br)c(Br)c2Br)c(Br)c(Br)c1Br` is “inactive”.

Another assay is described as follows: qHTS assay to identify small molecule antagonists of the vitamin D receptor (VDR) signaling pathway - cell viability counter screen (AID 743225). The note with it: VDR-bla HEK293T viability, CellTiter-Glo luminescence, 16 h; series mostly up to 61 µM. In a few lines: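 VDR-bla HEK 293T cells, 4 h pre-incubation at 37C, then compound plus 1-alpha,25-dihydroxyvitamin D3 (3 nM final) for 16 h. After the beta-lactamase FRET read, CellTiter-Glo was added to the same wells; luminescence after 30 min at room temperature.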
In the case of `O=c1oc(=O)c2cc3c(=O)oc(=O)c3cc12`, the Potency result is “inactive”.
On the same count and under the same terms, the entry for `CN1C(C(=O)Nc2ccccn2)=C(O)c2ccccc2S1(=O)=O` is “inactive”; for `CC(CCC(=O)O)(c1ccc(O)cc1)c1ccc(O)cc1` it is “inactive”.
The same measure, in the same setting: the entry for `O=[N+]([O-])c1ccc2c(c1)Cc1ccccc1-2` is “inactive”; for `CC(C)Oc1ccc2c(=O)c(-c3ccccc3)coc2c1` it is “inactive”; for `CC(C)=CCC/C(C)=C\CO` it is “inactive”.
The same measure, in the same setting: with `Cc1c(OCC(F)(F)F)ccnc1CS(=O)c1nc2ccccc2[nH]1` (centres undefined) the entry was “inactive”; with `C[Si](C)(C)O[Si](C)(C)C`, “inactive”; with `CC(=O)O[C@]1(C(C)=O)CC[C@H]2[C@@H]3C=C(Cl)C4=CC(=O)[C@@H]5C[C@@H]5[C@]4(C)[C@H]3CC[C@@]21C`, “inactive”.
Turning to `O=CCc1ccccc1`, the Potency result was “inactive”.
Same read-out and setting: the entry for `CC(C)=CCCC(C)CCO` (centres undefined) is “inactive”; for `CCCC(=O)O` it is “inactive”.
For the compound `c1ccc2cc(Nc3ccc(Nc4ccc5ccccc5c4)cc3)ccc2c1`, the Potency result is “inactive”.
With `CCCCC(CC)COC(=O)c1ccc(N(C)C)cc1` (centres undefined), the Potency result is “inactive”.
On the same count and under the same terms, with `CC(=O)c1ccccn1` the entry was “inactive”; with `CCCCCCCCCCCO`, “inactive”.
Same read-out and setting: the entry for `CC(C)OC=O` is “inactive”; for `C#C[C@]1(O)CC[C@H]2[C@@H]3CCC4=Cc5oncc5C[C@]4(C)[C@H]3CC[C@@]21C` it is “inactive”.
On the same count and under the same terms, the entry for `O=C(O)c1ccccc1Nc1cccc(C(F)(F)F)c1` is “inactive”; for `O=CCCCC=O` it is “inactive”; for `Nc1ccccc1N` it is “inactive”.
Turning to `C[C@]12CC[C@H]3[C@@H](CCC4=CC(=O)CC[C@@]43C)[C@@H]1CC[C@@H]2C(=O)CO`, the Potency result is “inactive”.
On the same count and under the same terms, with `Nc1ccc(S(=O)(=O)Nc2cnc3ccccc3n2)cc1` the entry was “inactive”; with `Cc1ncc[nH]1`, “inactive”; with `Brc1cc(Oc2cc(Br)c(Br)c(Br)c2Br)c(Br)c(Br)c1Br`, “inactive”.
